55 compounds from ChEMBL document CHEMBL4513216, “Probing the Open Global Health Chemical Diversity Library for Multistage-Active Starting Points for Next-Generation Antimalarials” (ACS Infect Dis, 2020) can be followed below.

Among all 69,000 compounds or so, about 8,600 (12%) showed an effect of 50% or more. This excerpt belongs to a sample that is enriched for strong results.

For the assay, the system named is Plasmodium berghei. The assay is described as follows: Screen against P. berghei liver stage (PbLuc), transformed with Luciferase, at 10uM. The assay is classed as functional, HepG2. Particulars: tested at 10 uM.
Take `CNS(=O)(=O)Cc1cccc(CNc2ccc(C#N)cn2)c1`: the INHIBITION amounted to -55%.
Next, `Cc1ccc(SC2CCCC2)c(C(=O)NCCc2n[nH]c(=O)[nH]2)c1`: 49.9%.
Next, `CCCS(=O)(=O)N1CCC(NCc2c(C)nn(C)c2OC)CC1`: -10.9%; `CC1CCN(c2nc3cn(C4CCS(=O)(=O)C4)c(=O)c-3c[nH]2)CC1` (stereo not given): -16.3%.
Next, `O=c1[nH]c(NCCO)nc2c1C1(CCCCC1)Cc1ccccc1-2`: 66.5%; `CC(O)CN1CCC(CNCc2ccccc2C(F)(F)F)CC1` (stereo not given): 0.24%; `Cc1c[nH]nc1C1CCN(C(=O)C2CCCC2)C1` (stereo not given): 65.7%.
As for `CCc1nnc(N[C@H](C)c2cccc(OC)c2)o1`, the INHIBITION was 8.48%.
Next, `Cc1nnc(N2CCCC3(CN(c4cccc(F)c4)CCO3)C2)o1` (stereo not given): 33%; `CNC(=O)c1ccc(C2CN(c3cc(C)nc(N)n3)CCO2)nc1` (stereo not given): 25.855%; `NCCCC(=O)NCC1(O)CCCN(c2ccnc3cccnc23)C1` (stereo not given): 4.35%.
In the case of `CC(Cn1ccnc1)NC(=O)C1(c2cccc(Cl)c2)CC1` (stereo not given), the INHIBITION is on record as 19.4%.
Next, `Cc1ccc(S(=O)(=O)Nc2c(C)nn(C)c2C)cc1C`: 45.7%; `CCn1cc(Br)c(C(=O)NCc2ccccc2)n1`: 17%.
`Cc1ccc2c(c1)C(=O)NCC1(CCN(Cc3ccccc3)CC1)O2`: the INHIBITION amounted to -6.92%.
Take `Cc1n[nH]c(=O)c(C(=O)N2CCN(CCc3cccs3)CC2)c1C`: the INHIBITION is recorded as -36.1%.
Next, `Cc1sc2c(C3CCNCC3)nc(Nc3cccc(F)c3)n2c1C`: 54.6%; `O=C(CCN1CCOCC1)Nc1cccc(CNCc2cccs2)c1`: 49.2%.
Take `CC(C)Cc1nc(CN2CCCC2Cn2cncn2)no1` (stereo not given): the INHIBITION is recorded as 9.85%.
Consider `CCN(CC1CCCN(CCc2cccc(OC)c2)C1)C(=O)CN(C)C` (stereo not given), for which the INHIBITION was 16%.
On to `CCc1noc(CN(CC)C(=O)CC2C(=O)NCCN2CC=C(C)C)n1` (stereo not given), for which the INHIBITION was determined as 16.9%.
Consider `CCOc1ccc(N2CCCN=C2NC(=O)c2cccc(C)c2)cc1`, for which the INHIBITION stood at 54%.
Then `COc1cc(C(=O)Nc2c(C)noc2C)ccc1C`, with 18.6%; and `Cc1cccc(NC(=O)Nc2c[nH]c(=O)[nH]c2=O)c1C`, with -13.6%.
Next, `NC(=O)C1CCN(C(=O)c2ccn(-c3cccc(Cl)c3)n2)C1` (stereo not given): -1.14%; `CCOc1cc2c(cc1CNC(Cc1cccs1)c1nccs1)OCO2` (stereo not given): 52%; `COc1ccccc1C1SCC(=O)Nc2c1c(=O)[nH]n2C1CCOCC1` (stereo not given): 39.3%.
For the compound `COc1ccc(-c2nnsc2C(=O)N2CCSCC2)cc1`, the INHIBITION is 26.4%.
Turning to `Cc1n[nH]c2c1C(c1ccc(Cl)cc1)SCC(=O)N2` (stereo not given), the INHIBITION is recorded as 46.7%.
Next, `CC(=O)NC(C)C(=O)Nc1ccc(OCc2cccc(F)c2)cc1C` (stereo not given): 26.5%; `CN1CCN(Cc2cnc3n2CCN(C(=O)c2ccncc2)C3)CC1`: 42.7%; `O=C(c1ccc(-c2ccc(O)nc2)s1)N1CCCCCC1`: -13.87%.
Take `Cc1cc(C2CCCN(Cc3noc(Cc4ccccc4)n3)C2)n[nH]1` (stereo not given): the INHIBITION was -10.8%.
Then `CCOC(C)c1nccn1Cc1cc(C)on1` (stereo not given), with 26.4%; and `CC(C)(O)c1cn(C2CCN(c3ncccc3Cl)CC2)nn1`, with 25.7%.
`COc1ccc(CN2CCn3cc(CN4CCN(C)CC4)nc3C2)cc1`: the INHIBITION is 40.4%.
Then `CSc1cccc(CN(C)C(=O)Nc2nc(C)n(C)n2)c1`, with 71.8%; and `c1ccc(Oc2ncccc2CNCc2ccccn2)cc1`, with 19.7%.
Then `CC(C)[C@H](N)C(=O)N1CCSc2ccccc2C1`, with -20.5%; and `CCc1nc(C)sc1CNC1CCN(Cc2ccccc2)C1` (stereo not given), with 51.1%.
Next, `Cc1ccccc1S(=O)(=O)N(C)[C@@H]1CC[C@@H](n2ccnc2C)[C@@H]1O`: 38.15%; `COCC1CN(c2ccc(C)nn2)Cc2cnn(C)c21` (stereo not given): 20.6%; `COC1C[C@@H]2CN(C(=O)Cc3ccc(C)s3)C[C@@H]2C1` (stereo not given in full): -34.45%.
With `Cn1ncc2c(N3CCCC4(CCNC4)C3)nc(C(C)(C)C)nc21` (stereo not given), the INHIBITION was found to be 63.8%.
Then `CC1CCC(NS(=O)(=O)CC(=O)Nc2ccccc2N2CCCC2)CC1` (stereo not given), with -52.2%.
In the case of `Cc1ccsc1CNCC1CCCN1c1cccnn1` (stereo not given), the INHIBITION turned out to be -36.25%.
Next, `C[C@]1(O)CN(Cc2ncccc2F)CC[C@@H]1Oc1ccccc1`: 24.4%; `c1cnc(N2CCC3(CCN(Cc4ccncc4)CC3)CC2)nc1`: 21.6%.
Next, `CNC(=O)CN1CCOCC2(CCCN(Cc3ccoc3)C2)C1` (stereo not given): -2.35%.
`O=C(NCC(F)(F)F)c1ccc(-c2ccco2)[nH]c1=O`: the INHIBITION was 14.4%.
Then `CC(=O)N1CCN(CCNS(=O)(=O)c2ccc(C)c(F)c2)CC1`, with -3.95%; and `CC(=O)N1CCC2(C=C(C(=O)NC3CC3)c3ccccc32)CC1`, with -25.8%; and `COC(=O)CCCn1ccnc1-c1ccc(OC)c(F)c1F`, with 43.9%.
Then `c1nc(N2CCCC2)ncc1CN1CCCC(CN2CCCCC2)C1` (stereo not given), with 21.1%; and `O=C(NCc1cn2c(n1)CN(Cc1cccc(F)c1)CC2)C1CCC1`, with -14.4%.
